ELG1 genotox – qHTS screen for small molecules that induce genotoxicity in human embryonic kidney (HEK293T) cells expressing luciferase-tagged ELG1; 330,000 tested, 1.3% active; AID 504466, 2011; HEK293T ELG1-luciferase reporter, luminescence, 16 h; Potency, µM (top dose mostly 46 µM), inactives show at the top dose activity change, positive = activation, hits mostly activators; further: % of control where 0% means no effect; nearly all actives have a fitted effect of over 60% in size
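Screening used a luciferase reporter fused to human ELG1 in HEK293T cells. Luminescence was read on a CCD plate imager after 16 hr exposure and 30 min ONE-Glo incubation.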
NPC1 promoter act – qHTS Assay for NPC1 Promoter Activators | Huh7 NPC1 promoter luciferase reporter, 24 h | Potency, µM (series often up to 9.22 µM), inactives show at the top dose activation, hits mostly activators | 320,000 tested, 2.4% active; further: % of control where 0% means no effect; nearly all actives have a fitted effect of over 60% in size
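Huh7 reporter cells (NPC1 promoter driving luciferase) are dosed with compound for 24 h at 37 °C, 5% CO2; luciferase detection reagent is then added and luminescence measured after 10 min at ambient temperature.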
FLuc counter – qHTS profiling assay for firefly luciferase inhibitor/activator using purifed enzyme and Km concentrations of substrates (counterscreen for miR-21 project). Luciferin 4-monooxygenase (Photinus pyralis), P08659. purified FLuc, Km substrates, luminescence inhibition. Potency, µM (doses to about 57.5 µM), inactives show at the highest dose activity change, negative = inhibition, hits mostly inhibitors. 360,000 tested, 6.9% active;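 further: plate controls were vehicle for no effect and reference inhibitor for full effect; nearly all actives have a fitted effect of over 55% in size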
Target sequence (P08659 whole entry, looked up): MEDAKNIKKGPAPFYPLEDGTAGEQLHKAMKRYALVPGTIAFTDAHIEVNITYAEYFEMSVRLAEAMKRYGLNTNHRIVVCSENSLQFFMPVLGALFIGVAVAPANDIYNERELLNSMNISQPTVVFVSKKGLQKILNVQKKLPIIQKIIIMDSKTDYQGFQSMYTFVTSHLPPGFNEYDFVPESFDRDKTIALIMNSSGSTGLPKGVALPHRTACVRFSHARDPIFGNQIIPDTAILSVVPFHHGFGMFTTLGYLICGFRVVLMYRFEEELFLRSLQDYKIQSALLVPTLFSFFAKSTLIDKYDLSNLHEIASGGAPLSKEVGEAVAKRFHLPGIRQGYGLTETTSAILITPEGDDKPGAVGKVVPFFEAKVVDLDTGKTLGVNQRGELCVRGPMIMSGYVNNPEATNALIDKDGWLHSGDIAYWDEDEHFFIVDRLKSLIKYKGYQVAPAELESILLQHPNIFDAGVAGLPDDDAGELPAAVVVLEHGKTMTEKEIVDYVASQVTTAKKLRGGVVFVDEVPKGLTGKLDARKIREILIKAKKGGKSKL
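Purified P. pyralis luciferase, 10 nM final, with Km-level 10 uM D-luciferin and 10 uM ATP in 50 mM Tris acetate pH 7.5, 10 mM Mg acetate, 0.01% Tween-20, 0.05% BSA; 6-point qHTS titration about 60 µM downward; luminescence read.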
Rab9 prom act – qHTS Assay for Rab9 Promoter Activators; AID 485297, 2010; Potency, µM (highest dose often 9.22 µM), without a hit: at the top dose activation, negative = inhibition, most hits filed as activators; 320,000 tested, 2.8% active; Huh7 Rab9 promoter-luciferase reporter, luminescence, 24 h; further: % of control where 0% means no effect; nearly all actives have a fitted effect of over 60% in size
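Stable Rab9-luc Huh7, 1500 cells/well, 2 h settle; cmpd in DMSO, 24 h, 37 °C/5% CO2; luciferase reagent 10 min RT; luminescence.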
ELG1 DNA repair – qHTS screen for small molecules that inhibit ELG1-dependent DNA repair in human embryonic kidney (HEK293T) cells expressing luciferase-tagged ELG1. Potency, µM (titrated, usually from 46.1 µM), without a hit: top-dose activity change, negative = inhibition, usual class: inhibitors. 330,000 tested, 2.3% active. HEK293T ELG1-luciferase reporter, luminescence, 16 h; DNA damage induced by 5-fluorouridine; further: on the % scale 0 is the no-effect control and ±100 the full control effect; nearly all actives have a fitted effect of over 55% in size
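Luminescence from the luciferase reporter, measured 30 min after ONE-Glo reagent at room temperature, was the read-out. Beforehand, 2,000 cells per well were exposed for 16 hr at 37 °C to 5-fluorouridine together with compound or vehicle.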
SMN2 splice enh – qHTS Assay for Enhancers of SMN2 Splice Variant Expression. Potency, µM (doses to about 46.1 µM), for inactives: top-dose activity change, positive = activation, most hits filed as activators. 210,000 tested, 2.8% active. HEK293 SMN2-luciferase splicing reporter, luminescence, 30-36 h; further: % of control where 0% means no effect; nearly all actives have a fitted effect of over 55% in size
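qHTS luciferase splicing reporter: luminescence rises when SMN2 exon 7 is included in transfected HEK293 cells. Compound exposure lasted 30-36 h at 37C, with 4.5 mM final sodium butyrate as control, followed by a ONE-Glo read.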
An asterisk follows results filed as active; ? = inconclusive; · = no result shown. Most compounds without a hit are left out; they make up all but 9.4% or so of the library. The call rests on the fitted dose curve; in most records, active means well fitted curve in the direction sought with a large enough effect; inconclusive means small, poorly fitted or top-dose-only effect, or another doubt; inactive means no such curve, though single readings can be large; an effect the other way counts as inactive or inconclusive. Potency means the concentration at half of the fitted maximal effect.

SMILES | ELG1 genotox | NPC1 promoter act | FLuc counter | Rab9 prom act | ELG1 DNA repair | SMN2 splice enh
Cc1nc2cc(-c3ccc(Cl)cc3)nn2c(C)c1CCC(=O)NC(C)c1ccc2c(c1)OCCO2 (centres undefined) | -9% | 5% | 15µM* | -3% | ? | -73%
COc1ccc(-c2nc(-c3ccccn3)no2)cc1 | ? | 0.1µM* | 0.095µM* | 0.04µM* | ? | ·
Cc1cccc(Nc2nnc(SCC3CCCCO3)s2)c1C (centres undefined) | 2% | ? | 9.5µM* | 19% | ? | ?
Cc1ccsc1C(=O)NNC(=S)NCC(C)C | 0% | -3% | -2% | -5% | -4% | 25%
Cc1ccc(S(=O)(=O)NCCc2nnc3ccc(SCc4ccccc4C)nn23)cc1 | · | · | -15% | · | · | ·
CC1=C(C)CC(C(=O)NNC(=O)c2ccccc2)C(C(=O)O)C1 (centres undefined) | 3% | 6% | -1% | 0% | 21% | 2%
Nc1nc(CCl)nc(Nc2ccc3ccccc3c2)n1 | 28% | -37% | 3µM* | -54% | 2% | ·
C=CCN=C1N[C@@H](c2ccc(Br)cc2)C(C(=O)OC)=C(C)N1Cc1ccccc1 | · | 3% | 2% | -12% | · | ·
C=CCN(c1ccc(C(=O)Nc2ccc3c(c2)n(C)c(=O)n3C)cc1)S(C)(=O)=O | ? | 0% | 2% | 3% | ? | ·
Cc1cccc(CNC(=O)Cn2c(-c3cccs3)cc3ccccc32)c1 | · | · | 2% | · | · | ·
BrC(=C\c1ccccc1)/C=N/Nc1ccc2nncn2n1 | 6% | 1% | 13µM* | -2% | ? | ·
O=C(CN1CCN(c2ccc(O)cc2)CC1)Nc1cc(S(=O)(=O)N2CCCCC2)ccc1Cl | -13% | -8% | -10% | 1% | 16µM* | -30%
O=C(NCc1ccccn1)c1nn(-c2ccccc2Cl)nc1CO | · | · | -3% | · | · | -7%
S=c1nc(-c2ccc(Br)cc2)oc2c1CCCC2 | ? | 29% | ? | ? | ? | 0%
CCC(C)OC(=O)c1[nH]c2c(c1C)C(=O)CC(c1ccc(N(C)C)cc1)C2 (centres undefined) | ? | ? | 11µM* | 3.2µM* | ? | 24%
CCn1cc(C(=O)Nc2cccc(NC(C)=O)c2)c2cc(OC)c(OC)cc2c1=O | -2% | -3% | 0% | -4% | ? | 15%
COc1cc(-c2nnc(CSc3nnc(N)s3)o2)cc(OC)c1OC | 7% | -2% | 1% | -2% | 4% | 20%
O=C(COC(=O)c1ccco1)c1ccc2ccccc2c1 | 10% | -2% | 2.4µM* | 9% | 11% | -15%
CCOC(=O)Nc1ccc(Oc2ccccc2)cc1 | 18µM* | ? | 13µM* | ? | ? | 7%
O=C(N/N=C/c1ccsc1)c1cc(-c2cccs2)nc2ccccc12 | -4% | -12% | 9.5µM* | -5% | ? | ?
CN(C)c1cccc(C(=O)Nc2ccc(-c3nc4ccccc4s3)cc2)c1 | · | · | 5.4µM* | · | · | ·
COC(=O)c1scc(-c2ccc(C)cc2)c1S(=O)(=O)N1CCN(c2ccc(C(C)=O)cc2)CC1 | · | · | -2% | · | · | ·
NC(=O)Cn1c(=O)n(CCCCCC(=O)NCc2ccccc2)c(=O)c2sccc21 | · | · | -1% | · | · | 3%
COCc1cc(=O)n2[nH]c(-c3cccc(Br)c3)cc2n1 | 11µM* | 29% | ? | 22% | ? | ?
Cc1cccc(Nc2nn3c(=O)c4ccccc4nc3s2)c1 | 9% | 4µM* | ? | ? | ? | 7.9µM*
SMILES | ELG1 genotox | NPC1 promoter act | FLuc counter | Rab9 prom act | ELG1 DNA repair | SMN2 splice enh
COc1cccc(CNC(=O)CCc2c(C)c3ccc(O)c(C)c3oc2=O)c1 | · | · | 3% | · | · | -10%
Cc1cc(N2CCN(S(=O)(=O)c3ccc(Cl)cc3)CC2)c2ccccc2n1 | -9% | -4% | 0% | -13% | 23µM* | -45%
O=c1c(Br)c(Br)cnn1-c1ccccc1 | -19% | -41% | 5% | -51% | ? | -104%
COc1ccc(OC)c(NC(=O)CN2CCC(NC(=O)c3ccccc3C)CC2)c1 | -9% | -1% | 0% | 0% | ? | ·
Cn1ccnc1SCC(=O)Nc1ccc2ccccc2c1 | 1.3µM* | 1.3µM* | 5.4µM* | 1.6µM* | ? | 6.3µM*
Fc1ccccc1Nc1nc2c(s1)CCc1ccccc1-2 | 8.2µM* | ? | 1.9µM* | 3.2µM* | ? | ?
COc1ccc2c(CCNC(=O)Nc3ccccc3)c[nH]c2c1 | -1% | -10% | 0% | 4% | -8% | ·
O=C(COc1ccc(Cl)cc1[N+](=O)[O-])NC1CCCCC1 | ? | ? | 11µM* | 1.4µM* | ? | 11µM*
Cc1ccc(-c2nnc(N)s2)cc1 | ? | 25% | 13µM* | 23% | ? | ?
COc1cccc(NC(=O)CSc2nc3ccccc3nc2N2CCOCC2)c1 | -5% | -4% | -15% | 7% | 11% | 4µM*
Cc1ccc(CNC(=O)Cc2noc3ccccc23)cc1 | ? | 0.89µM* | 6.7µM* | 1.8µM* | ? | ·
N/C(=N\OC(=O)c1ccc(Cl)cc1)c1ccc(Cl)cc1 | ? | ? | 3µM* | ? | ? | ?
CCCOC(=O)c1ccc(-c2ccc(C=O)o2)cc1 | ? | ? | 13µM* | ? | ? | 1.3µM*
CN(C)c1ccc(/C=N/NC(=O)CN(c2cccc(Cl)c2)S(C)(=O)=O)cc1Br | -10% | 1% | ? | -8% | 21µM* | -13%
Cc1c(C(=O)Nc2ccc(F)cc2)oc2ccc(S(=O)(=O)N3CCCCCC3)cc12 | · | · | -8% | · | · | ·
COc1ccc(OCCOc2ccc(C)nc2[N+](=O)[O-])cc1 | ? | ? | 24µM* | ? | ? | ?
CCCN(CCC)Cc1c(C(=O)N/N=C/C(C)=C\c2ccccc2)nnn1-c1nonc1N | -23% | -6% | -15% | 0% | ? | ·
COc1ccc(Cn2c(SCC(=O)N3CCN(c4ccc(F)cc4)CC3)nc3ccccc32)cc1 | · | · | 1% | · | · | -9%
O=C(O)Cc1sc(N/N=C\c2ccncc2)nc1-c1ccccc1 | -1% | -5% | 15µM* | -5% | 4% | ·
CCn1c(/C(C#N)=N/O)nc2ccccc21 | -4% | 0% | 0% | 1% | -2% | -46%
COC(=O)COc1ccc2oc(-c3ccc(OC)cc3)cc(=O)c2c1 | · | · | ? | · | · | 22%
